Assay results published in ChEMBL document CHEMBL4513216, “Probing the Open Global Health Chemical Diversity Library for Multistage-Active Starting Points for Next-Generation Antimalarials” (ACS Infect Dis, 2020).
Out of some 69,000 compounds screened, about 8,600 (12%) showed an effect of 50% or more. Shown is part of a subset that was picked to be rich in strong results.

These molecules were tested on Plasmodium berghei (assay: Screen against P. berghei liver stage (PbLuc), transformed with Luciferase, at 10uM). Settings: tested at 10 uM.
Type: functional, HepG2

Structure (SMILES) | INHIBITION [%]
CCS(=O)(=O)N1Cc2ccnn2CC(c2nc(C)no2)C1 (stereo not drawn) | -5.63
O=C(CCNC(=O)c1ccccc1)Nc1ccncc1 | 1.58
N#Cc1ccccc1OCCN1CCN(C(=O)C2CCCC2)CC1 | 65.6
CCOc1cc(/C=C/c2ncc(C(=O)O)s2)ccc1O | -6.62
C/C(NC(=O)c1ccccn1)=C1\C(=O)C[C@@H]2[C@H]1C2(C)C | 9.41
N#Cc1cn[nH]c1NCc1cc(Br)ccc1O | 27.5
CC(=O)N1CCC(N2CCN(Cc3ccc(C)o3)C(CCO)C2)CC1 (stereo not drawn) | 33.7
CC(C)(C)c1nc(CN2CCCC(c3noc(C4CC4)n3)C2)no1 (stereo not drawn) | -41.1
CCc1nn(-c2cc(Oc3cccc(C)c3)nc(C)n2)c(N)c1C#N | -7.81
CC(=O)N1Cc2nccn2CC(CNC(=O)c2cccnc2)C1 (stereo not drawn) | -48.4
Cn1ccnc1CNC(=O)Nc1ccc(OC2CCC2)c(F)c1 | 18
Cc1ccccc1OCC(O)CN1CCC(Cn2cccn2)CC1 (stereo not drawn) | 17.5
Cn1cc(C(=O)OCC(N)=O)c(-c2ccc(F)cc2F)n1 | 58.6
CC(C)OCCCN(CC(=O)N1CCNCC1)C(=O)c1cccc(Cl)c1 | 25.9
CCn1c(-c2ccccc2)nn(CC(=O)NCCc2ccc(C)o2)c1=O | -19.1
Cc1cc2ccccc2n1CCC(=O)N1CCC2(CC1)CNC(=O)C2 | 29.4
Cc1nc(-c2ccc(S(=O)(=O)N3CCSCC3)cc2)co1 | 49.4
CC(=O)N(C)Cc1nn(C)c2c1CN(Cc1ccsc1)C2 | -37.9
Cc1c(C(=O)O)cnn1-c1ccc(-c2nc(C3CC3)no2)cn1 | 34
CCc1nc(C2CCCN2CC(=O)N2CCc3ccccc32)no1 (stereo not drawn) | 23.5
CCCNc1cc(-c2c[nH]nc2C2CCN(C(=O)C3CCC3)C2)ccn1 (stereo not drawn) | 87.35
CC(C)NC(=O)N1CC[C@@H](N(C)C)[C@@H]1Cc1ccncc1 | 28.2
CC(C)c1noc(C(C)N2CCN(c3ccc(C#N)cn3)CC2)n1 (stereo not drawn) | 45.9
CN1CC(=O)N(c2ccsc2)CC12CCN(C(=O)c1ccccc1)C2 (stereo not drawn) | 45.5
N#Cc1ccnc(N2CCC(NCCN3CCCC3)CC2)c1 | 57.3
CC1CCN(C(=O)[C@@H]2C[C@@H]3CCN(Cc4nccs4)C[C@H]3O2)CC1 | 53.9
COCCOCCNC(=O)c1cccc(Cn2nc(C)cc2C)c1 | 26.6

Structure (SMILES) | INHIBITION [%]
CC(C)CCn1ccc(NC(=O)N2CCCC2CN2CCOCC2)n1 (stereo not drawn) | -0.551
Cn1c(CN2CCN(c3cccnc3)CC2)cc2ccccc21 | 27.4
COc1ccc(CN(C)[C@@H]2COC[C@H]2c2ccc(F)cc2)c(OC)c1 | 59.9
O=C(c1ccc(NC2CC2)nc1)N1CCCC(n2ccnc2)C1 (stereo not drawn) | 31.32
Cn1ccc(C(=O)N2CCC(Cc3cccc4ncccc34)CC2)n1 | 42.6
COc1ccc(-c2cccc3c2OC(CN)C3)cc1F (stereo not drawn) | 47.1
COCCn1c2c(ccc1=O)CCN(C(=O)Cc1cccs1)CC2 | -14.2
CS(=O)(=O)N1CCC(NC(=O)COc2cccc(Cl)c2)CC1 | -35.7
c1ccc(N2CCCC3(CCN(Cc4cccs4)C3)C2)nc1 (stereo not drawn) | 44.9
Cc1nc(CNC(C)c2cccc(S(=O)(=O)N(C)C)c2)no1 (stereo not drawn) | 39.7
Cc1nc(C2CCCN2C(=O)COc2ccccc2)ncc1C(N)=O (stereo not drawn) | 52
Cc1occc1CNC(=O)N1CCC(Cc2cnn(C)c2)C1 (stereo not drawn) | -24.15
Cn1nccc1NC(=O)Cn1ccc(-c2ccc3c(c2)OCO3)n1 | 43.4
COCCN(Cc1cccc(C#N)c1)Cc1nc(C)no1 | 41.2
CN(C)C(=O)CS(=O)(=O)Cc1cc(Cl)c2c(c1)OCCCO2 | 21.8
COc1ccc(C)cc1-n1cnnc1C1CCCN(C)C1 (stereo not drawn) | 29.8
CCN1CC2(CC1=O)CN(C(C)=O)CCN(C(=O)NC(C)C)C2 (stereo not drawn) | -17.2
CCCS(=O)(=O)N1CCN(c2ccnc(N3CCCCC3)n2)CC1 | 59.8
COCCOC1CCN(C(C(=O)O)c2ccc(F)c(Cl)c2)CC1 (stereo not drawn) | 23.9
COc1cccnc1NC(=O)COc1c(C)cccc1C | 36.5
O=c1c2c[nH]c(N3CCOCC3)nc-2cn1C1CCS(=O)(=O)C1 (stereo not drawn) | 24
CO[C@@H]1CN(c2ccccc2)S(=O)(=O)[C@@]12CCN(CC1CC1)C2 | 22.2
CN(CCNC(=O)Nc1ccn(C)n1)Cc1ccc(F)cc1 | 52.7
Cc1ccc(-n2ncc(C(=O)NC3CC(C)(C)NC(C)(C)C3)c2N)cc1 | -21.1
CN(CC(=O)N1CC(C)(C)[C@](O)(C2CC2)C1)Cc1ccncc1 | 41.5
O=C(CCN1CCCCO1)NC1CCCN(CC2CCCCC2)C1 (stereo not drawn) | 11.2
